Measurements published in PubChem BioAssay AID1259421 (Broad Institute, 2018).
“And” between values parts separate entries of the source, which are not always exact repeats. Equal entries are not always repeated. The whole screen tested about 6,400 compounds, of which about 610 (9.5%) were called active. The sample holds actives, similar compounds and a random draw of the others, so the mix is not that of the screen. No stated cut-off is given here; in the data, active means activity change below about -70%; inconclusive means no clear call, values can overlap the other calls; inactive means above that. Some compounds were tested as several samples or in several runs, with calls that do not always agree. Where a SMILES comes first, the peptide text is derived from it.

Assay: T. gondii ME49Luc in HeLa cells, luciferase assay, 72 h, no IFN-y (AID 1259421)
Settings: stronger effect = lower value, concentration not given here

Structure (SMILES) | activity change, negative = inhibition
COC(=O)N[C@H](C(=O)N1CC2(CC2)C[C@H]1c1ncc(-c2ccc3c(c2)C(F)(F)c2cc(-c4ccc5nc([C@@H]6[C@H]7CC[C@H](C7)N6C(=O)[C@@H](NC(=O)OC)C(C)C)[nH]c5c4)ccc2-3)[nH]1)C(C)C | -11.8% (inactive)
CC(=O)NC[C@H]1CN(c2ccc(-c3ccc(CNCc4cn[nH]n4)cc3)c(F)c2)C(=O)O1 | -34.7% (inactive)
COc1ccc(/C=C\c2cc(OC)c(OC)c(OC)c2)cc1OP(=O)(O)O | -67.2% (inactive)
O=c1[nH]cnc2nc[nH]c12 | 7.14% (inactive)
COc1cc([C@@H]2c3cc4c(cc3[C@@H](O[C@@H]3O[C@@H]5CO[C@@H](c6cccs6)O[C@H]5[C@H](O)[C@H]3O)[C@H]3COC(=O)[C@H]23)OCO4)cc(OC)c1O | -72.9% (active)
Clc1ccc(COC(Cn2ccnc2)c2ccc(Cl)cc2Cl)cc1 (stereo unspecified) | -77.4% (active) and -87.9% (active)
Cc1cc(Nc2cc(CN3CCOCC3)c3nc(C)c(Cc4ccc(Cl)cc4F)n3n2)n[nH]1 | -76.1% (active)
CS(=O)(=O)N1CCN(Cc2cc3nc(-c4cccc5[nH]ncc45)nc(N4CCOCC4)c3s2)CC1 | -19.3% (inactive)
Cc1ccc(/C=N/NC(=O)c2ccccc2Oc2ccccc2)o1 | 8.19% (inactive)
CC1(C)C(=O)C=C[C@@]2(C)C1C=C[C@]1(C)C2CC[C@@]2(C)[C@H](c3ccoc3)OC(=O)[C@H]3O[C@]321 (stereo partly specified) | -89.3% (active)
O=C(Nc1ccccc1)c1cc([N+](=O)[O-])ccc1Cl | 14.5% (inactive) and 9.52% (inactive)
C#C[C@]1(O)CCC2C3CCc4cc(OC)ccc4C3CC[C@@]21C (stereo partly specified) | 7.57% (inactive)
CC(C)(O)CC[C@@H](O)[C@](C)(O)C1CC[C@@]2(O)C3=CC(=O)C4C[C@@H](O)[C@@H](O)C[C@]4(C)C3CC[C@]12C (stereo partly specified) | 12.6% (inactive)
CC1(C)CC23C(=O)CCC(O)C2(C)CCC13 (stereo unspecified) | 11.7% (inactive)
CC(C)[C@H](CO)Nc1nc(Nc2cc(N)cc(Cl)c2)c2ncn(C(C)C)c2n1 | -82.6% (active)
CCCCCCCCCc1ccc(OCCOCCOCCOCCOCCOCCOCCOCCOCCO)cc1 | -73.3% (active)
O=C(O)c1ccc(OCCn2ccnc2)cc1 | -29.3% (inactive)
COC(=O)C[C@H]1C(C)(C)C(=O)[C@@H]2CC3C4=CC(=O)O[C@@H](c5ccoc5)[C@]4(C)CCC3[C@@]1(C)C2=O (stereo partly specified) | 6.27% (inactive)
COc1ccc2cc(-c3nc(-c4ccc(S(C)=O)cc4)[nH]c3-c3ccncc3)ccc2c1 (stereo unspecified) | -51.3% (inactive)
N[C@@H]1CCCC[C@H]1N.O=C(O)C(=O)O.[Pt] | 10.5% (inactive)
CCCC(=O)N1CCCN(c2nc(N)c3cc(OC)c(OC)cc3n2)CC1 | 13% (inactive)
NCC(=O)N[C@@H](CCC(N)=O)C(=O)O (H-Gly-Gln-OH) | 6.58% (inactive)
c1ccc(-c2nn3c(c2-c2ccnc4cc(OCCN5CCOCC5)ccc24)CCC3)nc1 | -32.4% (inactive)
COCCCOc1ccnc(CS(=O)c2nc3ccccc3[nH]2)c1C (stereo unspecified) | 106% (inactive) and 41.3% (inactive)

Structure (SMILES) | activity change, negative = inhibition
CC(C)c1ccc(C(=O)NCCOc2ccc(C(=O)O)cc2)cc1 | 52.4% (inactive)
CN1CCN(C2CCN(C(=O)Nc3cc(Oc4ccc(NC(=O)C5(C(=O)Nc6ccc(F)cc6)CC5)c(F)c4)ccn3)CC2)CC1 | -66.6% (inactive)
CCCCNc1ncc(-c2ccc(CN3CCOCC3)cn2)c(NC2CCC(O)CC2)n1 (stereo unspecified) | -67.2% (inactive)
C=C(NC(=O)C(=C)NC(=O)c1csc(C2=N[C@H]3c4csc(n4)[C@H]4NC(=O)c5csc(n5)[C@H]([C@@](C)(O)[C@@H](C)O)NC(=O)[C@H]5CSC(=N5)/C(=C/C)NC(=O)[C@H]([C@@H](C)O)NC(=O)c5csc(n5)[C@]3(CC2)NC(=O)[C@H](C)NC(=O)C(=C)NC(=O)[C@H](C)NC(=O)[C@H](C(C)CC)N[C@@H]2C=Cc3c([C@H](C)O)cc(nc3[C@H]2O)C(=O)O[C@@H]4C)n1)C(N)=O (stereo partly specified) | -5.27% (inactive)
COc1nccc(-c2c(-c3ccc(F)cc3)ncn2C2CCNCC2)n1 | -64.9% (inactive)
C=CCn1c(=O)n([C@@H]2O[C@H](CO)[C@@H](O)[C@H]2O)c2nc(N)[nH]c(=O)c21 | -1.47% (inactive)
CC1=CC(=O)CC(C)(C)[C@@]1(O)/C=C/C(C)=C\C(=O)O | 0.0395% (inactive)
CS(=O)(=O)Nc1c(O)ccc2c1CCCC2C1=NCCN1 (stereo unspecified) | 15.3% (inactive) and 0.146% (inactive)
COC(=O)Nc1nc2ccc(S(=O)c3ccccc3)cc2[nH]1 (stereo unspecified) | 1.33% (inactive) and 7.44% (inactive) and -54.7% (inactive)
OCCN1CCN(CC/C=C2/c3ccccc3Sc3ccc(Cl)cc32)CC1 | -82.3% (active)
CCCCCCCCCCCCCCCCCCCCCC(=O)Nc1ccn([C@@H]2O[C@H](CO)[C@@H](O)[C@@H]2O)c(=O)n1 | 8.14% (inactive)
CC(C)C[C@H](NC(=O)CNC(=O)c1cc(Cl)ccc1Cl)B(O)O | -77.9% (active)
C[C@H]1O[C@H](O[C@H]2[C@H](O)[C@@H](O)[C@@H](O[C@H]3[C@H](O)[C@@H](O)[C@H](O)O[C@@H]3CO)O[C@@H]2CO)[C@H](O)[C@@H](O)[C@@H]1N[C@H]1C=C(CO)[C@@H](O)[C@H](O)[C@H]1O | 8.26% (inactive)
C=CC(=O)Nc1cccc(Nc2nc(Nc3ccc(NC4CN(CCF)C4)cc3OC)ncc2C(F)(F)F)c1 | -9.1% (inactive)
NC(Cc1ccc(F)cc1)C(=O)O (stereo unspecified) | 2.32% (inactive)
Fc1cc(-c2cccc3ncc(-c4cnn(C5CCNCC5)c4)nc23)cc(F)c1CN1CCOCC1 | 6.9% (inactive)
O=C1C(=O)N(Cc2ccc(Cl)c(Cl)c2)c2ccccc21 | 25.2% (inactive) and 12.2% (inactive)
O=C1CCC[C@@H]2[C@@H]3CCC[N+]4([O-])CCC[C@H](CN12)[C@@H]34 (stereo partly specified) | -1.57% (inactive)
CCCCC[C@@H](O)[C@H]1C(=O)O[C@H](C)[C@@H](O)/C=C/C=C/C=C/C=C/C=C(\C)[C@@H](O)C[C@H](O)C[C@H](O)C[C@H](O)C[C@H](O)C[C@H](O)C[C@@H]1O | 2.49% (inactive)
C/C=C/C/C=C/CCC(=O)[C@H]1O[C@H]1C(N)=O | 20.9% (inactive)
CC(C)CCN1c2nc(Nc3cc(F)c(O)c(F)c3)ncc2N(C)C(=O)C1C (stereo unspecified) | -84.4% (active)
Cc1ccn(-c2cc(Cl)ccc2[C@@H](Oc2cc(-c3ccc(C[C@H](N)C(=O)O)cc3)nc(N)n2)C(F)(F)F)n1 | 16.1% (inactive)
CC(C)CC1C(=O)N2CCC[C@H]2C2(O)O[C@](NC(=O)C3C=C4c5cccc6[nH]c(Br)c(c56)C[C@H]4N(C)C3)(C(C)C)C(=O)N12 (stereo partly specified) | -3.42% (inactive)
COC(=O)C[C@H]1C(C)(C)C(=O)[C@@H]2CC3=C(CC[C@]4(C)C3=CC(=O)O[C@H]4c3ccoc3)[C@@]1(C)C2=O | 16.4% (inactive)

Structure (SMILES) | activity change, negative = inhibition
C[N@+]12CCCC[C@@H]1CCC(=C(c1cccs1)c1cccs1)C2 | 13.6% (inactive)
C[C@@]1(O)[C@H](O)[C@@H](CO)O[C@H]1n1cnc2c(NC3CCCC3)nc(Cl)nc21 | 14.8% (inactive)
Cc1ccc(/C=C2/CNC/C(=C\c3ccc(C)cc3)C2=O)cc1 | -85.7% (active)
CO[C@H]1C=CO[C@@]2(C)Oc3c(C)c(O)c4c(O)c(c(/C=N/N5CCN(C)CC5)c(O)c4c3C2=O)NC(=O)/C(C)=C\C=C/C(C)[C@H](O)[C@@H](C)[C@@H](O)[C@@H](C)[C@@H](OC(C)=O)[C@@H]1C (stereo partly specified) | -14.4% (inactive) and 12.2% (inactive)
COc1ccc2c3c1OC1CC(O)C=CC31CCN(C)C2 (stereo unspecified) | 4.76% (inactive)
C#C[C@]1(O)CC[C@H]2[C@@H]3CCC4=CC(=O)CC[C@@H]4[C@H]3CC[C@@]21C | -67.2% (inactive)
CC(C)S(=O)(=O)NC[C@H](C)c1ccc(-c2ccc(CCNS(C)(=O)=O)cc2)cc1 | 8.52% (inactive)
CN(CCOc1ccc(CC(Nc2ccccc2C(=O)c2ccccc2)C(=O)O)cc1)c1ccccn1 (stereo unspecified) | 1.37% (inactive)
O=C(NC1CCN(Cc2ccccc2)CC1)c1ccc(I)cc1 | 21.8% (inactive) and 21.3% (inactive)
c1ccc(Oc2nc(NC3CCCCC3)c3[nH]cnc3n2)cc1 | -6.74% (inactive)
COc1ccc([C@@H]2Sc3ccccc3NC(=O)[C@@H]2O)cc1 | 11.7% (inactive)
CCOc1ccn(-c2ccc(F)cc2)c(=O)c1C(=O)Nc1ccc(Oc2ccnc(N)c2Cl)c(F)c1 | 0.966% (inactive)
COc1cc2ncn(-c3cc(OCc4ccccc4C(F)(F)F)c(C(N)=O)s3)c2cc1OC | -75.1% (active)
Cc1ccc(C(=O)Nc2ccc(Oc3cc4cnn(C)c4cc3-c3cn[nH]c3)c(F)c2)c(=O)n1-c1ccc(F)cc1 | -82.1% (active)
COc1ccc2nc(S(=O)Cc3ncc(C)c(OC)c3C)[nH]c2c1 (stereo unspecified) | 29.5% (inactive) and 32.8% (inactive) and 15.1% (inactive)
COc1cc([C@@H]2c3cc4c(cc3C(OC3O[C@@H]5COC(C)O[C@H]5[C@H](O)[C@H]3O)C3COC(=O)[C@@H]32)OCO4)cc(OC)c1O (stereo partly specified) | -0.506% (inactive)
Cc1cnc(Nc2ccc(N3CCN(C)CC3)cc2)nc1Nc1cccc(S(=O)(=O)NC(C)(C)C)c1 | -76.6% (active)
CCOc1ccc(Cc2nccc3cc(OCC)c(OCC)cc23)cc1OCC | -67.8% (inactive) and -79.8% (active)
CC(C)OC(=O)c1cn(Cc2c(F)cccc2F)c2sc(-c3ccc(NC(=O)C(C)C)cc3)c(CN(C)Cc3ccccc3)c2c1=O | -80.6% (active)
COc1ccc(N2CCOCC2)c2sc(NC(=O)N3CCC(C)(O)CC3)nc12 | 12.2% (inactive)
C[N+](C)(CCOc1ccccc1)Cc1ccccc1 | 13.6% (inactive)
CN(CCc1ccc(Cl)c(Cl)c1)CC(O)COc1ccc(NS(C)(=O)=O)cc1 (stereo unspecified) | -4.31% (inactive) and -8.47% (inactive)
C[C@@H]1O[C@@H](OC[C@H]2OC(Oc3c(-c4ccc(O)c(O)c4)oc4cc(O)cc(O)c4c3=O)[C@H](O)[C@@H](O)[C@@H]2O)[C@H](O)[C@H](O)[C@H]1O (stereo partly specified) | 0.376% (inactive)
